In PubChem BioAssay AID651638 (Johns Hopkins Ion Channel Center, 2012):
Screen size: about 2,400 compounds; about 2,400 (100%) were called active.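 Rule for the calls: active = ratio percent of control, averaged over triplicates, above buffer control mean plus 5 SD (cut at about 64% in these data); inactive = the rest.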 So high a share suggests a set chosen from earlier hits. Only a sample is shown.

Target: Potassium channel subfamily K member 3 (Homo sapiens) (UniProt O14649)
Experiment: retest of human KCNK3 channel inhibitors, confirmation, CHO cells, FluxOR thallium flux, triplicate (AID 651638);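 note: ratio is the fluorescence rise from min to max over baseline after thallium stimulus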
Details: FluxOR fluorescence, at 10 µM, active compounds read high, 0% buffer, 100% carvedilol maximal block

Chain of Potassium channel subfamily K member 3 (Homo sapiens) (O14649 whole entry, looked up): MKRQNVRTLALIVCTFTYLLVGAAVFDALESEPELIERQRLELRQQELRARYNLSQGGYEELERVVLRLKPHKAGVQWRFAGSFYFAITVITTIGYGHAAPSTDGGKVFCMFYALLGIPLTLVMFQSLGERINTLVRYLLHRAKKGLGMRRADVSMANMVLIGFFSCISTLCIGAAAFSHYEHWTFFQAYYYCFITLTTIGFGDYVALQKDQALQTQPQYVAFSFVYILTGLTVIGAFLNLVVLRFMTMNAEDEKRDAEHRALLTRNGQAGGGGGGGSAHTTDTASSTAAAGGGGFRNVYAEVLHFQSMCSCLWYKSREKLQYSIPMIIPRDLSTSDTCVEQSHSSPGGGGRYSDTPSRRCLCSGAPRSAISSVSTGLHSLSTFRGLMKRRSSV

Ratio percent of control, active:
CCCCC(=O)Nc1ccccc1N1CCN(c2ccc(F)cc2)CC1 102%
CCCCCCCCCCOC(=O)Cn1c(COc2cccc(OC)c2)[n+](C)c2ccccc21 119%
Cc1nc2ccccc2cc1OCc1ccc(F)cc1 134%
COc1cc(C(=O)Nc2oc(-c3ccccc3)c(-c3ccccc3)c2C#N)cc(OC)c1OC 119%
COc1ccc2c(c1)C(c1cccs1)=NNC(c1cccnc1)=N2 73.3%
FC(F)(F)c1cccc(-c2cc3ccccc3nc2N2CCCC2)c1 101%
Cc1ccc(NC(=O)COC(=O)CNC(=O)c2ccc(Cl)cc2Cl)cc1S(=O)(=O)N1CCOCC1 89%
CCCOc1ccc2c3c(c(=O)oc2c1OCCC)CCC3 111%
c1ccc(C(c2ccccc2)N2CCN(Cc3nnnn3C3CCCCC3)CC2)cc1 118%
Cc1cccc(C)c1N1CCN(S(=O)(=O)N2CCCCC2)CC1 122%
COc1ccc([N+](=O)[O-])cc1-c1nc2ccccc2nc1-c1ccccc1 127%
Cc1cccc2cc(CN(Cc3nnnn3Cc3ccccc3)C3CCCC3)c(=O)[nH]c12 115%
CC(=O)N(C1=C(Cl)C(=O)c2ccccc2C1=O)c1ccc(C(=O)O)cc1 136%
C=CCN(N=Nc1cccc([N+](=O)[O-])c1)c1cccc([N+](=O)[O-])c1 109%
Cc1cc(C)c(S(=O)(=O)c2ccccc2)c(OC(=O)c2c(F)cccc2Cl)n1 78%
CSc1nnc2c(n1)OC(c1ccsc1)N(C(C)=O)c1ccccc1-2 (stereo not given) 106%
COc1ccc(CC(=O)Nc2nc(-c3ccc(F)c(F)c3)cs2)cc1OC 134%
CN1CCc2ccccc2C1Cc1ccccc1NC(=O)c1sc2ccccc2c1Cl (stereo not given) 114%
O=C(Nn1c(SCc2ccc([N+](=O)[O-])cc2)nc2ccccc2c1=O)c1ccc(F)cc1 139%
Cc1cc(C)c(C#N)c(SCc2ccc3c(c2)OCO3)n1 137%
COc1ccc(Nc2ncnc3sc(-c4ccccc4)cc23)c(OC)c1 112%
[O-][n+]1ccc(OCc2ccccc2)cc1 73%
N#Cc1cccc(NC(=O)COC(=O)c2ccccc2C(=O)c2ccc(Cl)c([N+](=O)[O-])c2)c1 135%
CC(C)CCNC(=O)C(C)N(C(=O)Cn1nnc(-c2ccc(F)cc2)n1)C1CCCC1 (stereo not given) 74%
Cc1nonc1C1CCCN1C(=O)c1cc(COc2cccc(C(F)(F)F)c2)on1 (stereo not given) 87.3%
C=CCN(C(=O)c1cc(C)cc(C)c1)C1(C(=O)Nc2ccccc2)CCN(C(C)C)CC1 93%
FC(F)(F)c1cc(-c2ccco2)nc(NCc2ccc(Cl)cc2)n1 126%
COc1cccc(COc2ccc(N(C)S(=O)(=O)c3ccccc3)cc2)c1 132%
COc1cc(Cl)c(S(=O)(=O)N2CCN(Cc3ccc4c(c3)OCO4)CC2)cc1Cl 107%
S=C(Nc1cccc(Br)c1)N1CCn2cccc2C1c1cccnc1 (stereo not given) 79.7%
O=C(N/N=C/c1sc(N2CCCCC2)nc1-c1cccs1)c1cccnc1 123%
O=C(CC1NCCc2ccccc21)Nc1cccc(Cl)c1 (stereo not given) 115%
Cc1cc(OCCCCOc2ccc(C#N)cc2)ccc1[N+](=O)[O-] 119%
CCc1ccc2nc3sc(C(=O)Nc4nnc(CC)s4)c(N)c3cc2c1 116%
COc1cccc(/C=N/Nc2cc(C)nc(-c3ccccc3O)n2)c1O 134%
CCC(C)(C)n1nnnc1C(c1cccs1)N1CCN(c2nc3ccccc3s2)CC1 (stereo not given) 112%
COc1cccc(C(=O)NCCSc2ccc(Br)cc2)c1 92.3%
COc1ccc(CCNC(=O)c2ccccc2OCc2ccccc2)cc1 101%
COc1ccccc1C(c1nnnn1C(C)(C)C)N1CCN(Cc2ccccc2)CC1 (stereo not given) 109%
COc1ccc(-c2nc(CCNC(=O)c3ccc(Br)o3)cs2)cc1 84.7%
Cc1ccc(S(=O)(=O)NCc2cn3ccsc3n2)c(C)c1 64%
Cc1nc(N2CCOCC2)c2c(C)c(C(=O)Nc3ccc(C(F)(F)F)cc3)sc2n1 136%
CC(=O)N1CCCc2cc(S(=O)(=O)N3CCCC(C(=O)N4CCN(c5cccc(Cl)c5)CC4)C3)ccc21 (stereo not given) 119%
COc1ccccc1NC(=O)CSc1nc2sc(C)c(C)c2c(=O)n1Cc1ccco1 108%
COc1ccc(Cl)cc1NC(=O)C(C)N1CCc2ccccc21 (stereo not given) 96.3%
O=C(CNCCC1=CCCCC1)Nc1ccccc1N1CCCCCC1 113%
FC(F)(F)c1cccc(NC(=S)Nc2cccc(Cl)c2)c1 127%
O=C(Nc1cccc(Cl)c1)Nc1ccccc1NS(=O)(=O)c1cccs1 138%
O=C(N/N=C/c1cccc(OCc2ccccc2)c1)c1ccc(Br)o1 116%
COc1cccc(NC(=S)N(CCc2c(C)[nH]c3ccccc23)Cc2ccco2)c1 113%
O=C(c1cc(-c2ccc(O)cc2)on1)N1CCCc2ccccc21 76.7%
N#Cc1ccc(S(=O)(=O)NCC(=O)OCC(=O)NCCc2ccccc2)cc1 63%
CC[n+]1cc(C)ccc1/C=C/c1ccc(N(C)C)cc1 143%
CCCc1cc(C(=O)N2CCCC(CO)(CCCc3ccccc3)C2)n(C)n1 (stereo not given) 103%
COc1cc(/C=C(\C#N)c2nc3ccccc3[nH]2)ccc1O 125%
CCOc1ccc(C2c3[nH]c4ccccc4c3CCN2Cc2cccn2-c2ncccn2)cc1 (stereo not given) 117%
N/C(Cc1ccc([N+](=O)[O-])cc1)=N\OC(=O)COc1ccc2ccccc2c1 112%
COc1ccc(S(=O)(=O)NCCCCOc2ccc(Cl)cc2)cc1 123%
COc1cccc(CNc2nc(C(F)(F)F)nc3ccccc23)c1 125%
C=CCSc1nsc(NC(=O)Nc2cccc(C(C)=O)c2)n1 109%
Cc1cccc(C(=O)Nc2ccccc2N2CCN(c3ccc(F)cc3)CC2)c1 119%
CS/C(=C\C(=O)c1ccco1)Nc1ccccc1Cl 95%
COC(=O)c1ccc(COC(=O)C2CCN(S(=O)(=O)c3c(Cl)cccc3Cl)CC2)o1 85.3%
Cc1cccc(NC(=O)c2sc3nc4c(c(-c5ccco5)c3c2N)CCC4)c1 115%
CC(C(=O)NCC1CCCCC1)N(C)Cc1cccc(Cl)c1 (stereo not given) 114%
Cc1cccc(N(Cc2ccccc2)C(=O)c2ccccc2F)c1 88.3%
Cc1c(C(=O)N2CCCc3ccccc32)sc2nc(-c3ccccc3)cn12 102%
CCOc1ccccc1Oc1cn[nH]c1-c1ccc(OC)cc1O 114%
COC(=O)c1cc(NC2c3ccccc3C(=O)N2c2ccc(Cl)cn2)cc(C(=O)OC)c1 (stereo not given) 115%
COC(=O)C1=C(C)N(C(C)c2ccccc2)C(=O)/C1=C\c1ccco1 (stereo not given) 105%
Cc1cccc2c1-c1sc(C(=O)NCCCN3CCc4ccccc4C3)cc1CO2 90.3%
CCc1cc(C(c2ccccc2OC)N2CCOCC2)c(NC(=O)c2ccccc2)s1 (stereo not given) 102%
CC(Oc1cccc(NC(=O)c2cccs2)c1)C(=O)c1ccccc1 (stereo not given) 103%
O=C(Oc1ccc(Br)cc1C(=S)N1CCOCC1)c1cccc([N+](=O)[O-])c1 103%
O=C(NCCc1c[nH]c2ccccc12)c1cccc(Br)c1 118%
COc1ccc(C2Nc3ccccc3C(=O)N2Cc2ccccc2)cc1Cn1nnc2ccccc21 (stereo not given) 110%
O=C(Cn1cc(C(=O)c2cccs2)c2ccccc21)NCc1cccs1 116%
Cc1nc(N2CCN(c3ccccn3)CC2)c2c(C)c(C(=O)Nc3ccc(F)c(Cl)c3)sc2n1 129%
CCCC(=O)Nc1ccc(Cl)c(NC(=O)c2ccc(Br)o2)c1 92.7%
Cc1nc(N2CCN(c3ccccn3)CC2)c2c(C)c(C(=O)Nc3ccc(F)cc3)sc2n1 125%
CCn1ncc(Br)c1C(=O)Nc1cc(C)ccc1F 87.3%
O=C(Nc1ccccc1)O/N=C1\CCCCC1c1ccc([N+](=O)[O-])cc1[N+](=O)[O-] (stereo not given) 118%
COc1ccccc1N1CCN(/N=C\C(Br)=C\c2ccccc2)CC1 89.7%
O=C(CSc1nc(Nc2ccccc2)nc(N2CCOCC2)n1)Nc1cc(Cl)ccc1O 127%
Cc1ccc(NC(=S)N2CCCC(c3ccccc3)=N2)cc1 97.7%
CC(C)c1cc(C(=O)N/N=C/c2ccoc2)c(O)c(C(C)C)c1 123%
COc1cccc(CN(C)CC(O)COC(c2ccccc2)c2ccccc2C)c1 (stereo not given) 110%
N#Cc1nc(Cc2cccc3ccccc23)oc1NCc1ccc2c(c1)OCO2 96%
Clc1cccc(-c2nc(NCC3CCCO3)c3ccccc3n2)c1 (stereo not given) 130%
COc1ccc(C(C)=O)cc1COc1ccc(Cl)c(C)c1 117%
c1ccc2c(NC3C4CC5CC(C4)CC3C5)nc(N3CCOCC3)nc2c1 (stereo not given) 122%
C=CCSc1nnc(N2C(=O)C(O)=C(C(=O)c3ccco3)C2c2ccc(F)cc2)s1 (stereo not given) 92%
O=C(NCCc1ccccc1)c1ccc2c(c1)N(Cc1ccccc1)CCS2 108%
Oc1ccc(/C=N/Nc2nc(-c3ccccc3F)nc3ccccc23)c(O)c1 93.3%
CSc1cccc(NC(=S)N(C(C)C)C(C)c2ccccn2)c1 (stereo not given) 98.3%
Cc1ccc(NC(=O)c2cc([N+](=O)[O-])ccc2Cl)c(O)c1 119%
CCc1nc(SCC(=O)NNC(=O)c2ccc(C)cc2)c2ccccc2n1 78%
COCCNc1cc(-c2ccccc2)nc2cc(-c3cccc(F)c3)nn12 130%
CSc1nccc(NC(=O)c2ccc(C(C)(C)C)cc2)n1 116%
Cc1cccc(-c2nc3ccc(C(=O)NCCN4CCN(C)CC4)cc3nc2-c2cccc(C)c2)c1 106%
CC(NCc1cccs1)C(=O)Nc1cc(Cl)cc(Cl)c1 (stereo not given) 96.3%
CC(C)c1ccccc1OCC(O)CN(CC(O)COc1cccc2ccccc12)C(C)C (stereo not given) 119%
CC(Sc1nc2ccccc2c(=O)n1Cc1ccco1)C(=O)c1ccccc1 (stereo not given) 97%
O=C(Nc1cccc(S(=O)(=O)Nc2ccc(Cl)cc2)c1)c1ccc2c(c1)OCCO2 105%
C=CCc1cc(S(=O)(=O)c2ccc(O)c(CC=C)c2)ccc1O 106%
O=C(Nc1ccccc1N1CCCC1)c1ccc2ccccc2c1 134%
CCN(CC)CCN(C(=O)c1cc(Cl)sc1Cl)c1nc2cc3c(cc2s1)OCO3 121%
O=C1c2ccccc2C2=Nc3ccccc3SC(c3ccccc3F)C12 (stereo not given) 128%
Cc1cc(NC(=O)Nc2ccc(Cl)cc2)n(-c2ccccc2)n1 100%
CC(=O)Nc1cccc(OCC(=O)/C=C2\N(C)c3ccccc3C2(C)C)c1 124%
COc1ccc(CN(C)C(=O)c2cc(-c3ccc(C)cc3C)nc3ccccc23)c(OC)c1OC 129%
CN(CCC(=O)Nc1cc(S(=O)(=O)N(C)C)ccc1Cl)CC(=O)Nc1ccc(F)cc1 118%
CCCCCCCCCCCCN1C(=O)CSC1c1cccnc1 (stereo not given) 125%
CSCc1cc(N(C)C)nc(SCc2ccc(Cl)cc2Cl)n1 115%
CC(=O)c1ccccc1OCc1ccc(C(=O)c2ccccc2)cc1 121%
